Experimental findings from PubChem BioAssay are described below.

SMILES strings stand for the structures. Active and inactive are the calls of the source.

Test [1] deals with PRMT1 (protein arginine N-methyltransferase 1). The test is described as follows: small molecules binding arginine methyltransferase PRMT1 – biochemical, small-molecule microarray, 635 nm fluorescence, primary screen (AID 1088).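 Also: binding of Prmt1 protein to compounds spotted on small-molecule microarray slides.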 Conditions: higher = more signal.
Test [2] can be described thus: growth effects on S. cerevisiae YJM789 – YJM789 clinical isolate, OD600, 24 h, basal, primary screen (AID 1089).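 Also: growth of clinical yeast isolate S. cerevisiae YJM 789 seeded 1000 cells per well; test concentration not given here.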 The following applies: higher = more signal, called active from +8 up or from −8 down.
Test [3] in a line: S. pombe growth modifiers, basal conditions – strain 972, OD600, 24 h, no modulator, primary screen (AID 1090).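 Also: basal condition with compound alone and no growth modifier present; test concentration not given here.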 Conditions: S. pombe 972 growth, higher = more signal, called active from +8 up or from −8 down.
Test [4] can be described thus: budding yeast growth modifiers under rapamycin – strain BY4716, OD600, 96 h, primary screen (AID 1091). Also: test concentration not given here. Conditions: S. cerevisiae BY4716 + rapamycin, higher = more signal, called active from +8 up or from −8 down.
Test [5] concerns the target Torsin-1A-interacting protein 2 (Homo sapiens) (UniProt Q8NFQ8). The test is described as follows: small molecules binding lysate-expressed LULL1 – cell lysate, human LULL1 lysate, 635/667 nm fluorescence, primary screen (AID 1092).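 Also: probe is lysate of COS7 cells overexpressing human LULL1; score merges per-feature 667 nm fluorescence with signal-to-noise.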 Conditions: small-molecule microarray, hLULL1 lysate binding, 635 nm fluorescence; higher = more signal.
A short description of test [6]: optical density change of DRC41 E. coli – strain DRC41, OD650, 24 h, E. coli filamentation project, primary screen (AID 1093).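 Also: MC1000 strain lacking acrAB efflux and sulA so SOS filamentation is blocked; test concentration not given here.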 The following applies: E. coli DRC41 growth, higher = more signal, called active from +8 up or from −8 down.
A short description of test [7]: probe aLefty2 binding to arrayed compounds – biochemical, biotinylated probe, 635/667 nm fluorescence, primary screen (AID 1094).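 Also: score merges spot fluorescence near 667 nm with spot signal-to-noise ratio.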 Conditions: small-molecule microarray, higher = more signal.
Test [8] concerns Noggin (protein binding on small-molecule microarray). Description: small molecules binding Noggin protein – biochemical, 635/667 nm fluorescence, primary screen (AID 1095).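 Also: score merges 667 nm feature fluorescence with signal to noise over triplicate slides.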 The following applies: 635 nm fluorescence, higher = more signal.
Test [9] addresses Neurogenic locus notch homolog protein 3 (Homo sapiens) (UniProt Q9UM47). Description: small molecules binding NOTCH3 protein – biochemical, 635/667 nm fluorescence, primary screen (AID 1096). The following applies: small-molecule microarray, 635 nm fluorescence, higher = more signal.
Test [10] can be described thus: probe aEGFR binding to arrayed compounds – biochemical, biotinylated probe, 635/667 nm fluorescence, primary screen (AID 1097).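 Also: probe is a biotinylated anti-EGFR antibody binding compounds printed on slides; score combines fluorescence near 667 nm and signal to noise of each spot.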 Conditions: small-molecule microarray, higher = more signal.

Neurogenic locus notch homolog protein 3 (Homo sapiens), sequence (Q9UM47 whole entry, looked up): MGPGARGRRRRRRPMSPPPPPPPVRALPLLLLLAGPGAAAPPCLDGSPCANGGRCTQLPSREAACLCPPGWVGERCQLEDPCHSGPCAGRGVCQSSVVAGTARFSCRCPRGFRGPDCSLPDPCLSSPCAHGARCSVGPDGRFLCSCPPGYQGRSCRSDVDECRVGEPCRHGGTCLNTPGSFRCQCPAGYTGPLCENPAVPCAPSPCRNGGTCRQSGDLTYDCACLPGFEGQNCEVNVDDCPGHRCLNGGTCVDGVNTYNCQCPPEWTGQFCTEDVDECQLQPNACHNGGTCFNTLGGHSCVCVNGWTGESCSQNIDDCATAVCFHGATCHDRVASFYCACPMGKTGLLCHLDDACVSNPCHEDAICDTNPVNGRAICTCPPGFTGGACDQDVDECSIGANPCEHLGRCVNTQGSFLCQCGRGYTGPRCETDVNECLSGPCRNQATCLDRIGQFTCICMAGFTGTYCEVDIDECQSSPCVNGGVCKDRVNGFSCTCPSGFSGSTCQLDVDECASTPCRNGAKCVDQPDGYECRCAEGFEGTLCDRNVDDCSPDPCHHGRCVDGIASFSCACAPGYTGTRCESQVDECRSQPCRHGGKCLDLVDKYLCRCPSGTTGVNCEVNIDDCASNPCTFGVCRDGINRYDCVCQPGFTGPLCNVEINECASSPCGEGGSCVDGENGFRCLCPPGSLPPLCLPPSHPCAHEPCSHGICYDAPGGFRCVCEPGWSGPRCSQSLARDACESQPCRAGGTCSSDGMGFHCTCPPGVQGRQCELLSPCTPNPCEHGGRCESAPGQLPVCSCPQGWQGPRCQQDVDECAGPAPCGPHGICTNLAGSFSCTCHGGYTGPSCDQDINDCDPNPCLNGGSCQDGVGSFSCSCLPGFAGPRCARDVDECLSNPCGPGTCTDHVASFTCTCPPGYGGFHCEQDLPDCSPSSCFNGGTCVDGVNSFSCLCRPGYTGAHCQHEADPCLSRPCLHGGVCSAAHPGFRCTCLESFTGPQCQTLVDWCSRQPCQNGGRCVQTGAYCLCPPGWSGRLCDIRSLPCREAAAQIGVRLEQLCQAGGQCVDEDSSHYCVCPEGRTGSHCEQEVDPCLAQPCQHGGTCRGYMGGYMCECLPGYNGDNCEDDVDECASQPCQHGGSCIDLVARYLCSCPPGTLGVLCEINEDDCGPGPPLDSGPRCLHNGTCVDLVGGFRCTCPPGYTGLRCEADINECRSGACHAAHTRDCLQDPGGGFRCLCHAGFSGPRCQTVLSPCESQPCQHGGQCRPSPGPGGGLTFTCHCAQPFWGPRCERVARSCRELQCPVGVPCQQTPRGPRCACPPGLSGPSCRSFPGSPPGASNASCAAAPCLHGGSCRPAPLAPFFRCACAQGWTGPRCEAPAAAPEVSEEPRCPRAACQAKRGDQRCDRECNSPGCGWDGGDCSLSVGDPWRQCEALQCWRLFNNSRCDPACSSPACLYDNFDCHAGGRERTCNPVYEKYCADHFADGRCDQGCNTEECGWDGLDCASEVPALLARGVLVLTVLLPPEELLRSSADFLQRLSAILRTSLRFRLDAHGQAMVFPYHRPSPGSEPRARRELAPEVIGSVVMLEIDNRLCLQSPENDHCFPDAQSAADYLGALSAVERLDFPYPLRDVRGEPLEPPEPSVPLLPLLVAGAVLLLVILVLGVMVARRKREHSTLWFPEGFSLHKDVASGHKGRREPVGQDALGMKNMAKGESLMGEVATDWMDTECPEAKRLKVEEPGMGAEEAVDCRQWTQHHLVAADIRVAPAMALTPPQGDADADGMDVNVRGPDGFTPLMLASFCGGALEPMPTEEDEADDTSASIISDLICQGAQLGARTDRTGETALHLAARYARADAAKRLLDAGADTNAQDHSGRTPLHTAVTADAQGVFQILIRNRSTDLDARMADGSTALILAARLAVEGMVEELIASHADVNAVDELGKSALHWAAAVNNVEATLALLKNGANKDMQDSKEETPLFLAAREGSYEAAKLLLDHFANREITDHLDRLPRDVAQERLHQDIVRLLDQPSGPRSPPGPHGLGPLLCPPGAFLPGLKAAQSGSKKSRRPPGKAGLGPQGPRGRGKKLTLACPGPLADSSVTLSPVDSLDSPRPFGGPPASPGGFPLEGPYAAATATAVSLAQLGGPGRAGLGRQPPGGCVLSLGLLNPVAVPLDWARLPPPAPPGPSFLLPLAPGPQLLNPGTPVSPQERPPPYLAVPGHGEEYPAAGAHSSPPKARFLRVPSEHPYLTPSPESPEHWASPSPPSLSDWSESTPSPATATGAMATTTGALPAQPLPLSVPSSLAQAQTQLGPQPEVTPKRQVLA
Torsin-1A-interacting protein 2 (Homo sapiens), sequence (Q8NFQ8 whole entry, looked up): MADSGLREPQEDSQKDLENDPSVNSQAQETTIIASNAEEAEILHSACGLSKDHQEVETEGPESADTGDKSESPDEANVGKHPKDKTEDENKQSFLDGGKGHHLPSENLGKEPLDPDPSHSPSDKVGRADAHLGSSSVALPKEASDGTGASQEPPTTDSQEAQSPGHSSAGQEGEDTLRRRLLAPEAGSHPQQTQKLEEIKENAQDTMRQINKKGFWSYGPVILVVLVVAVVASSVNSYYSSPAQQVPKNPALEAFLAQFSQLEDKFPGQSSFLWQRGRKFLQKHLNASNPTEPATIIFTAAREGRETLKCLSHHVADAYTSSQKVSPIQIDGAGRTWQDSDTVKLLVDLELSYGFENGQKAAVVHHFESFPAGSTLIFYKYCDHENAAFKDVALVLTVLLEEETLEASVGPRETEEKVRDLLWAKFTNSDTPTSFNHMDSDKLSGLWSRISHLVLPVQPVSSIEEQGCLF

For the compound `Cc1ccccc1C(O)C1C=CC2C(=O)N(C)C(=O)C2N1Nc1ccc([N+](=O)[O-])cc1[N+](=O)[O-]` (stereo not given), the composite z-score in test [1] is 1.56; in test [5], 3.45; in test [7] it was 0.25; in test [8], 0.17; in [9], 1.08; in [10], 0.0801. Moreover, the z-score in test [2] is 0.426 (inactive); in test [3], 0.73 (inactive); in [4] it was 0.969 (inactive); in test [6], -1.24 (inactive).
As to `O=C1C2C=CC(C(O)c3ccccn3)N(Nc3ccccc3)C2C(=O)N1c1ccccc1` (stereo not given), the composite z-score in test [1] is 0.207; in test [5], 2.24; in test [7], -0.0991; in test [8] it was -0.292; in test [9] it was -0.254; in [10] it was -0.108. For the same compound, the z-score is 0.756 (inactive) in test [2], 1.41 (inactive) in test [3], 0.391 (inactive) in [4] and -0.917 (inactive) in test [6].
With `CC(C)NC(=O)[C@@]1(Cc2ccccc2I)c2ccccc2C(=O)N(Cc2ccccc2C(F)(F)F)[C@H]1c1ccc(CO)cc1`, the composite z-score in [1] was 1.53; in [5], 2.84; in test [7], 0.158; in test [8], 0.461; in [9], 0.662; in test [10] it was -0.0304. In addition, the z-score in test [2] is -0.442 (inactive); in test [3] it was -1.48 (inactive); in test [4], -0.918 (inactive); in [6], 0.125 (inactive).
For the compound `C=CCC(OC(C)=O)[C@@H]1[C@@H](N(Cc2ccc(-c3ccccc3)cc2)C(=O)Cc2ccc(OC)cc2)c2cc(OCCCO)ccc2N1C(=O)c1ccc(-c2ccccc2)cc1` (stereo not given in full), the composite z-score in [1] was -0.0413; in test [5] it was 0.182; in test [7], 0.152; in [8] it was -0.0829; in test [9] it was -0.255; in test [10] it was -0.0488. Besides, the z-score in test [2] is -0.445 (inactive); in [3] it was -0.512 (inactive); in test [4], -0.542 (inactive); in [6], 1.23 (inactive).
With `Cc1ccccc1C(O)C1C=CC2C(=O)N(Cc3ccccc3)C(=O)C2N1n1cnnc1` (stereo not given), the composite z-score in test [1] came out at 0.601; in [5] it was 2.38; in [7] it was 0.0873; in test [8], 0.162; in [9], 1.05; in test [10] it was 0.045. Moreover, the z-score in test [2] was -1.26 (inactive); in test [3], 0.658 (inactive); in [4], -0.796 (inactive); in test [6], -0.0518 (inactive).
Consider `COC(=O)[C@]1(Cc2ccccc2CN=[N+]=[N-])N=C(c2ccc(OCCCO)cc2)O[C@@H]1c1ccccc1CN=[N+]=[N-]`, for which the composite z-score in test [1] was 0.921; in test [5] it was 2; in test [7] it was 0.111; in test [8] it was 0.435; in test [9] it was -0.253; in [10], -0.0828. For the same compound, the z-score was -0.456 (inactive) in test [2], -1.09 (inactive) in test [3], 33.5 (active) in [4] and 2.08 (inactive) in test [6].
For `CC(=O)NCCCC[C@@H]1NC(=O)[C@@H]2C[C@H](C(=O)NCCCC[N+](C)(C)C)[C@H](c3cccc(OCCO)c3)N2C1=O`, the composite z-score in test [1] is -0.598; in [5], -0.0272; in test [7], 0.127; in test [8] it was 1.94; in [9], 0.801; in test [10], -0.162. The z-score in test [2] is 0.408 (inactive); in test [3], 0.338 (inactive); in test [4] it was -0.465 (inactive); in test [6] it was -0.427 (inactive).
As for `CC(C)C[C@@H]1NC(=O)[C@@H]2C[C@H](C(=O)NCc3ccc(F)cc3)[C@H](c3ccc(O)cc3)N2C1=O`, the composite z-score in [1] was 1.43; in [5], 2.96; in [7], 0.0137; in test [8] it was 0.479; in [9], 0.365; in [10] it was -0.178. In addition, the z-score in test [2] is -0.472 (inactive); in test [3], -0.352 (inactive); in [4] it was -0.427 (inactive); in test [6] it was 0.549 (inactive).
With `C=C(COC)C(=O)CC[C@H](OC(=O)c1ccccc1-c1ccccc1C(=O)O)c1ccc(OCCO)cc1`, the composite z-score in test [1] is 1.55; in [5], 0.75; in test [7], -0.117; in [8] it was 1.52; in [9], 0.615; in test [10], -0.111. In addition, the z-score in test [2] was -1.73 (inactive); in test [3], -0.613 (inactive); in test [4], -0.509 (inactive); in test [6] it was 0.802 (inactive).
For the compound `C=CCOC(=O)[C@@H]1[C@H]2C(=O)O[C@H](c3ccccc3)[C@H](c3ccccc3)N2[C@H](c2ccc(OCCOC(=O)[C@@H]3C[C@@H]4C(=O)N5CCC[C@H]5C(=O)N4[C@@H]3c3cccc(OCCO)c3)cc2)[C@@]12C(=O)Nc1ccc(I)cc12`, the composite z-score in [1] was 1.55; in [5] it was 2.49; in test [7], -0.0756; in test [8] it was 1.9; in test [9], 1.11; in test [10] it was -0.0387. The z-score in [2] is 0.581 (inactive); in test [3], 1.05 (inactive); in test [4], 2.18 (inactive); in test [6] it was 0.949 (inactive).
Regarding `CCOC(=O)C1=CC[C@@H](c2ccccc2)N(S(=O)(=O)c2ccc(C)cc2)[C@H]1C=C(C)C`, the composite z-score in test [1] worked out at 1.54; in [5], 3.22; in test [7] it was 0.0704; in test [8], 0.793; in test [9] it was 1.06; in [10] it was 0.101. In addition, the z-score was 0.465 (inactive) in test [2], 2.76 (inactive) in [3], 4 (inactive) in test [4] and 0.322 (inactive) in test [6].
As to `COCC1=C([C@H](O)CCc2ccccc2)[C@H](CO)[C@@H]2C(=O)N(C)C(=O)[C@@H]2C1`, the composite z-score in [1] is 0.267; in test [5], 0.258; in test [7] it was -0.184; in test [8] it was 0.396; in test [9], -0.351; in [10], -0.106. The z-score was 0.119 (inactive) in test [2], -0.551 (inactive) in test [3], 0.165 (inactive) in test [4] and 1.99 (inactive) in test [6].
For `COc1ccc([Si](C)(C)[C@@H]2[C@@H](CCO)O[C@]3(C(=O)N(Cc4ccc(N5C(=O)c6ccccc6Oc6ccccc65)cc4)c4ccccc43)[C@H]2C)cc1`, the composite z-score in test [1] is 0.106; in test [5], -0.49; in [7], -0.0359; in test [8] it was -0.0905; in test [9], 0.18; in test [10], -0.241. Further, the z-score in test [2] is 3.36 (inactive); in [3], 0.262 (inactive); in test [4] it was 37.6 (active); in test [6], 0.045 (inactive).
As for `CCCCC(CC)C(O)C1C=CC2C(=O)NC(=O)C2N1Nc1ccccn1` (stereo not given), the composite z-score in test [1] was 1.34; in test [5] it was 2.74; in test [7] it was -0.11; in test [8] it was 0.0732; in [9], 1.1; in [10], -0.119. The z-score in test [2] is 0.601 (inactive); in [3], 0.764 (inactive); in test [4], 0.722 (inactive); in test [6], -0.828 (inactive).
